The source of these data is PubChem BioAssay AID1209 (Sanford-Burnham Center for Chemical Genomics, 2008).

Structures are written as SMILES. Hit rate of the full screen: of about 190,000 compounds, about 810 (0.43%) were called active. Many of the other results were omitted from the sample, so actives are more common in it than they were. A number with no mark means an inactive call. Cut-off read from the data, not from the text of the source: active = inhibition above about 50%; inactive = the rest.

For this assay, the target named is Mannose-6-phosphate isomerase (Homo sapiens) (UniProt P34949). Briefly: MPI enzyme activity inhibition – biochemical, fluorescence intensity, coupled assay, primary screen (AID 1209).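 Note: plate controls were DMSO vehicle for no effect and wells lacking substrate for full effect.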 To be noted: purified PMI enzyme, at 20 µM, stronger effect = higher value.
Mannose-6-phosphate isomerase (Homo sapiens), sequence (P34949 whole entry, looked up): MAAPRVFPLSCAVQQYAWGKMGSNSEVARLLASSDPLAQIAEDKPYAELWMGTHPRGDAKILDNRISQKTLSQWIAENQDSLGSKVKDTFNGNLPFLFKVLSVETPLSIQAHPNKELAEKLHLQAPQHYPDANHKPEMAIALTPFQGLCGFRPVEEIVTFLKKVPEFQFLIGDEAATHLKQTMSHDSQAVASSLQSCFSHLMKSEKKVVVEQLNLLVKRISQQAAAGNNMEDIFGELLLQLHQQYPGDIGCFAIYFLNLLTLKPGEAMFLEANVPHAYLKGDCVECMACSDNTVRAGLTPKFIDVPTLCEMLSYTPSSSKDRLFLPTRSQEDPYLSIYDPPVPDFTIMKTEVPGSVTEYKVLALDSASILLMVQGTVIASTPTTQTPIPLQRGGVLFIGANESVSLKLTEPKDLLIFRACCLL
What is called inhibition is the change of the read-out against control, counted positive when it falls. Regarding `O=c1[nH]c2cc3c(cc2cc1C(c1nnnn1C1CCCC1)N1CCCc2ccccc21)OCCO3` (centres undefined), the inhibition was 12.8%.
On to `O=C(O)C1OC(Oc2c(-c3ccc(O)c(O)c3)oc3cc(O)cc(O)c3c2=O)C(O)C(O)C1O` (centres undefined), for which the inhibition is 23.4%.
In the case of `O=C(/C=C/c1ccccc1)Nc1cccc(C(=O)O)c1`, the inhibition was 8.9%.
Take `Cc1ccc(NC(=S)Nc2cccc3cnccc23)cc1C`: the inhibition is -0.2%.
On to `COCCNC(=S)Nc1ccc([N+](=O)[O-])cc1C`, for which the inhibition is 2%.
In the case of `S=C(Nc1ccc(Cl)cc1)Nc1ccc2cn[nH]c2c1`, the inhibition was 23.6%.
Take `Cc1ccc(NC(=O)CSc2n[nH]c(-c3ccco3)n2)c(C)c1`: the inhibition was -4%.
In the case of `CC(=O)N1C(C)(C)CC(=NOS(=O)(=O)c2ccccc2)CC1(C)C` it was -17.4%; in that of `CCN1C(=O)C(CC(=O)Nc2ccc(OC)cc2)N(CCc2ccc(OC)cc2)C1=S` (centres undefined), -4.1%; in that of `Fc1ccc(C2=CC(c3ccco3)n3ncnc3N2)cc1` (centres undefined), -42.5%.
On to `CCOC(=O)Cc1csc(NC(=O)NC2(C(F)(F)F)Oc3ccc(Cl)cc3O2)n1` (centres undefined), for which the inhibition was 51.8% (active).
In the case of `COc1ccc(C(=O)OCC[N+]2(C)CCOCC2)cc1` it was -0.9%.
In the case of `CC(C)Cc1nnc(NC(=O)CS(=O)(=O)Cc2ccccc2)s1` it was -0.2%.
In the case of `OCC(CO)(CO)N=Cc1c(O)ccc2ccccc12` it was 37.3%.
With `O=C(Nc1ccnc(-c2cccnc2)n1)c1ccc(F)cc1`, the inhibition is 5%.
Consider `Cc1ccc(C(=O)c2ccccc2C(=O)OCC(=O)NCC2CCCO2)cc1` (centres undefined), for which the inhibition was 1.4%.
On to `Cn1c(=O)cc(-c2ccccc2)c2ccccc21`, for which the inhibition is 1.5%.
In the case of `COc1cc(NC(C(=O)Nc2cccc(C(C)=O)c2)c2ccccc2)cc(OC)c1OC` (centres undefined) it was 16.5%.
As for `CCOc1ccc(N2C(=O)CC(N(CCc3ccc(OC)c(OC)c3)C(=S)Nc3ccccc3)C2=O)cc1` (centres undefined), the inhibition is 19.8%.
For `CCN(CC)c1ccc(/C=N/N=C(c2ccccc2)c2ccccc2)c(O)c1`, the inhibition is 0.4%.
As for `COc1ccccc1OCCOCCOc1ccc(C)cc1Br`, the inhibition is 11.4%.
In the case of `COCCn1cc(C(=O)c2cc(Br)ccc2O)cc(C#N)c1=O` it was -5.8%.
In the case of `Cc1noc(C)c1C(=O)OCC(=O)NC1CC1` it was 1.3%; in that of `O=C(CCc1ccc(S(=O)(=O)N2CCOCC2)cc1)N/N=C/c1cccc(O)c1`, 11.1%.
Take `O=C1SC(SC(=Nc2ccccc2)Nc2ccccc2)C(=O)N1c1ccccc1` (centres undefined): the inhibition is -11.6%.
Consider `COC(=O)c1ccc(NC(=O)CSc2n[nH]c(-c3ccncc3)n2)cc1`, for which the inhibition was 11.1%.
Turning to `CC(=O)c1cc2c(O)c(O)ccc2o1`, the inhibition was 81.1% (active).
As to `CN(C)S(=O)(=O)c1cccc(NC(=S)Nc2ccc3cn[nH]c3c2)c1`, the inhibition was 44.4%.
In the case of `C=CCn1c(N)c(C(=O)NCC2CCCO2)sc1=S` (centres undefined) it was -2.2%; in that of `CCC(c1nnnn1Cc1cccs1)N1CCN(C2CCCC2)CC1` (centres undefined), 0%; in that of `O=C(Nc1cccc(-c2nnc(-c3ccccc3)o2)c1)c1ccco1`, 7.4%.
Turning to `CN(CCO)C1=CC(=O)CC(C)(C)C1`, the inhibition is -12.5%.
Regarding `O=C(C1CCCN(S(=O)(=O)c2cnc[nH]2)C1)N(CCc1ccccc1)Cc1ccccc1` (centres undefined), the inhibition is 9.1%.
As for `Oc1c(C(c2ccccc2)N2CCCCC2)sc2ncnn12` (centres undefined), the inhibition is -8.5%.
With `Cc1ccc(NC(=O)CSc2nnc(-c3ccncc3)n2C)cc1S(=O)(=O)N1CCOCC1`, the inhibition was -7.6%.
In the case of `CCOC(=O)C1CCCN(C(=O)Cn2nc(Cc3cccnc3)c3ccccc3c2=O)C1` (centres undefined), the inhibition is 5.7%.
In the case of `CCCSc1cc(NCCOC(C)=O)c([N+](=O)[O-])c2nonc12` it was 27.6%.
For the compound `CCOC(=O)c1c(C)n(C)c2ccc(OCC(N)=O)cc12`, the inhibition was 16.5%.
For the compound `Nc1ccc2c(c1)OC1(CCCCC1)O2`, the inhibition is 55.6% (active).
`Cc1ccc(S(=O)(=O)NCCOc2nc(N(C)C)nc(N3CCOCC3)n2)cc1`: the inhibition is 16.3%.
For the compound `CCOC(=O)N1CCN(CCC(=O)c2ccc(Cl)cc2)CC1`, the inhibition was 57.4% (active).
`COc1ccc(CCNC(=O)CN2CCN(c3cccc(C(F)(F)F)c3)CC2)cc1`: the inhibition was 3.1%.
As for `COc1ccc(-c2[nH]c3ccccc3c2SCCNC(=O)c2ccccc2)cc1`, the inhibition was 7.4%.
In the case of `O=C(NCC1CC1)c1ccc(Nc2nc3ccc(Br)cc3[nH]2)cc1`, the inhibition is 84% (active).
Turning to `CCOc1cc(C(=S)N2CCOCC2)ccc1O`, the inhibition was 66.8% (active).
With `CCc1cc2c(C)cc(C)cc2nc1SCC(=O)Nc1cc(C)on1`, the inhibition is 2.3%.
Consider `CC(OC(=O)C1=COCCO1)C(=O)Nc1cc(S(=O)(=O)N2CCCCC2)ccc1Cl` (centres undefined), for which the inhibition is -6.3%.
Consider `O=[N+]([O-])c1ccc(Cc2ccncc2)cc1`, for which the inhibition was 1.8%.
As for `CNC(=O)NCC12CC3CC(CC(C3)C1)C2`, the inhibition is 0%.
Take `COc1ccc(NS(=O)(=O)c2cccc3nonc23)c(OC)c1`: the inhibition is -1.3%.
With `CS(=O)(=O)N(CC(=O)Nc1ccc(S(=O)(=O)N2CCCC2)cc1)c1ccccc1F`, the inhibition was 2.4%.
Consider `C/C(=N\NC(=O)c1nn(C)c(C)c1Br)c1cccc(NC(=O)c2ccoc2C)c1`, for which the inhibition was -8.4%.
In the case of `CNc1nc(-c2ccccc2)[n+](-c2ccc(C)cc2)s1` it was 89.5% (active); in that of `CCOc1cc(CNc2ccc3[nH]c(=O)[nH]c3c2)ccc1OCC(=O)NC(C)(C)C`, 75% (active); in that of `COc1ccc(N2CCN(C(=O)c3ccc(F)cc3)CC2)c([N+](=O)[O-])c1`, -4.8%.
`C=CCSc1nc2sc3c(c2c(=O)n1CC=C)CCc1ccccc1-3`: the inhibition was 10.5%.
`CCOC(=O)c1sc(=S)n(-c2cc(F)ccc2F)c1N`: the inhibition is 37.9%.
For `N#Cc1cnn2ccc(-c3ccc4c(c3)CCC4)nc12`, the inhibition was 0.4%.
In the case of `O=C(CSc1nc2c(sc3ccccc32)c(=O)n1CCCN1CCCC1)NCC1CCCO1` (centres undefined) it was -1%.
On to `COc1cc(OC)c(C2CC(=O)N3CN(C)CSC3=C2C#N)cc1OC` (centres undefined), for which the inhibition was 59.9% (active).
In the case of `O=C(CCN1CCN(c2ccccc2F)CC1)Nc1ccccc1F`, the inhibition was -9.9%.
In the case of `CN(C)/N=C/c1c(O)ccc2ccccc12` it was 31.9%.
In the case of `COc1ccc(C2CC2/C(C)=N/OC(=O)c2ccc(F)cc2)cc1` (centres undefined) it was 73.5% (active); in that of `CCOc1ccc(C(=S)N2CCOCC2)cc1OCC`, -6.6%; in that of `CCc1c(C)sc(NC(=O)C2CCCCC2C(=O)O)c1C(N)=O` (centres undefined), 72.1% (active).
For the compound `Cc1nc(SCC(=O)c2ccccc2)n[nH]1`, the inhibition is 65.9% (active).
In the case of `CCN1CCN(C(=O)C(C)Nc2cc(Cl)c(OC)cc2OC)CC1` (centres undefined) it was 26.6%.
In the case of `Nn1c(SCC(=O)Nc2ccc3c(c2)OCO3)nnc1C1CC1`, the inhibition is 5.7%.
`O=C(CN1C(=O)CCC1=O)c1ccc(-c2ccccc2)cc1`: the inhibition was 5.6%.
For `CCc1cc(N2CCOCC2)cc2c1[nH]c1ccccc12`, the inhibition was 55.4% (active).
Turning to `COc1ccc(N(C)C(=O)Nc2ccc3nsnc3c2)cc1`, the inhibition was 58.7% (active).
Turning to `CCCNCC(O)Cn1c2ccccc2n2c(=O)cc(C)c(C#N)c12` (centres undefined), the inhibition was -6%.
As for `Nc1nnc(SCc2ccccc2F)n1-c1ccccc1`, the inhibition was 3.6%.
Consider `COc1ccc(N2CSC3=C(C#N)C(c4ccc(OC)c(OC)c4)CC(=O)N3C2)c(OC)c1` (centres undefined), for which the inhibition is 39.1%.
For `COc1c(Cl)cc(Cl)cc1C(=O)Nc1ccc(NC(C)=O)cc1`, the inhibition was 7.9%.
Turning to `CCSC1=NC2(CCCCC2)Nc2sc3c(c21)CCCC3`, the inhibition was -35%.
As for `C=C(C)CN(CC)c1nc(N)c2c(N)nc3c(c2c1C#N)CC(=O)N3C12CC3CC(CC(C3)C1)C2`, the inhibition was 2.4%.
On to `CC(C)(C)c1ccccc1OCCCCCn1ccnc1`, for which the inhibition is 14%.
In the case of `CC(=O)Nc1nonc1NC(C)=O` it was 5.4%; in that of `COc1ccc(-n2ncc3c(=O)n(Cc4c(F)cccc4Cl)cnc32)cc1`, 1.8%; in that of `Cc1oc2c(C)c(O)ccc2c(=O)c1-c1cnn(-c2ccccc2)c1`, -14.8%.
Turning to `CCCCCCc1nc2c(=O)[nH]c3ccccc3c2o1`, the inhibition is 6.6%.
With `Cc1ccc(O)c(C=Nc2cc(C)ccc2O)c1`, the inhibition was 23.1%.
As to `N#CCc1c(C#N)c(N)nc(N2CCCC(O)C2)c1C#N` (centres undefined), the inhibition is 10%.
With `COc1cc(C(=O)ON=C2C(C)=CC(=O)C=C2C)cc(OC)c1OC`, the inhibition was 59.4% (active).
In the case of `CCCCCc1nc2c(=O)[nH]c3ccccc3c2o1` it was 102% (active); in that of `Cc1nccn1CC(=O)N/N=C/c1cccc(O)c1`, 7.9%; in that of `NS(=O)(=O)c1ccc(NC(=O)C2(c3ccccc3)CCCC2)cc1`, 1.9%.
In the case of `Cc1ccc(-c2nnc(CSc3nc4cc5c(cc4cc3C)OCO5)o2)cc1`, the inhibition is 15.5%.
Turning to `O=C(NCc1ccco1)c1ccccc1-c1ccc(C(F)(F)F)cc1`, the inhibition was 4.9%.
`C/C(=N\NC(N)=S)C1C2C3CC4C5CC(C42)C1C53` (centres undefined): the inhibition is 0.3%.
In the case of `CCOC(=O)c1c(NC(=O)CSc2nnc(Cc3ccccc3)o2)sc(C(C)=O)c1C` it was 9.9%.
With `Cc1nc(SCC(=O)c2ccc(F)cc2)n[nH]1`, the inhibition was -6.3%.
In the case of `COc1cc2c(C#N)c(N3CCc4ccccc4C3)nc(N)c2c(N)n1` it was 64.3% (active); in that of `NC1=Nc2cccc3cccc1c23`, 12.8%; in that of `CC1=C(CC(=O)c2ccc(Cl)cc2)C(=O)c2ccccc2C1=O`, -15.5%.
Turning to `O=C(Nc1ccc(Br)cc1)c1ccccc1CC[N+](=O)[O-]`, the inhibition was 17.3%.
In the case of `CCCCNS(=O)(=O)c1ccc(NC(=O)C(Sc2ccccc2)c2ccccc2)cc1` (centres undefined) it was 23.4%.
In the case of `C/C(=N\NC(=O)C(c1ccccc1)c1ccccc1)c1ccccn1` it was -5%; in that of `O=C(Cc1ccccc1F)OCC(=O)N1CCN(C(=O)c2ccco2)CC1`, -7.8%; in that of `O=[N+]([O-])c1cc(Cl)c2cccnc2c1O`, 14.6%.
In the case of `Nn1cnnc1N/N=C\c1ccc(-c2ccccc2[N+](=O)[O-])o1` it was 82.5% (active); in that of `COc1ccc2ccccc2c1C1CC(=O)N2CN(C3CCCCC3)CSC2=C1C#N` (centres undefined), 25.9%; in that of `COc1ccc(NC(=O)c2c(F)cccc2F)cc1S(=O)(=O)Nc1ccc(Br)cc1`, 19.4%.
On to `CCNc1nc(NCC)nc(N/N=C/c2ccc(Br)cc2)n1`, for which the inhibition is -0.7%.
In the case of `CCOC(=O)c1c(C)oc2c1c(C=NCCC(=O)O)c(O)c1ccccc12` it was 77.4% (active).
Consider `CCOC(=O)N1CCN(Cc2ccc(F)cc2F)CC1`, for which the inhibition is -1.3%.
For `CCOC(=O)c1c(NC(=O)Cn2cnc([N+](=O)[O-])n2)sc2c1CCCC2`, the inhibition was 18.4%.
Regarding `Cc1ccc(N2CCN(CC(O)COc3ccc([N+](=O)[O-])cc3)CC2)cc1` (centres undefined), the inhibition is -2%.
